The values that follow come from PubChem BioAssay (Tox21).

The nature of assay [1]: Nuclear factor erythroid 2-related factor 2/antioxidant responsive element (Nrf2/ARE) small molecule agonists: qHTS cell viability counter screen in human keratinocytes (AID 1919968; active means well fitted curve in the direction sought with a large enough effect in the repeat runs; an effect the other way counts as inactive or inconclusive; further: nearly all actives have a fitted effect of over 55% in size; further: potency means the concentration at half of the fitted maximal effect). The essentials: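 Cells of the KeratinoSens line were plated at 1,500 per well and left for 5 h before compound transfer from DMSO stocks. After a 23 h incubation (37 C, 5% CO2), CellTiter-Fluor was added. Signal was taken as fluorescence intensity 1 h later.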
(qHTS replaces the single test concentration by a dilution series.)

Assay [2] can be described thus: Nuclear factor erythroid 2-related factor 2/antioxidant responsive element (Nrf2/ARE) small molecule agonists: luciferase reporter gene qHTS assay in human keratinocytes (AID 1919969). Further: nearly all actives have a fitted effect of over 35% in size. Further: potency means the concentration at half of the fitted maximal effect. On the technique in general: A reporter such as luciferase makes a cellular process visible.
For assay [3], the target named is Gonadotropin-releasing hormone receptor (Homo sapiens) (UniProt P30968). The assay can be described thus: Human gonadotropin-releasing hormone receptor (GnRHR) small molecule agonists, calcium flux assay in GnRHR-HEK293 cells (AID 1920063). Further: nearly all actives have a fitted effect of over 35% in size. The method, boiled down:
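Compounds dissolved in DMSO are pin-transferred onto dye-loaded GnRHR-HEK293 cells, which were seeded 18 h before at 37 C/5% CO2. Calcium signal is read as fluorescence intensity at 1 s intervals for 3 min.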
(A change in cytosolic calcium serves as a functional read-out for many receptors and channels.)

The target of assay [4] is KiSS-1 receptor (Homo sapiens) (UniProt Q969F8). The assay can be described thus: Human kisspeptin (KISS1R) small molecule agonists, calcium flux assay in KISS1R-HEK293 cells (AID 1920064; active means well fitted curve in the direction sought with a large enough effect in the repeat runs; an effect the other way counts as inactive or inconclusive). The essentials: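 Cell line: HEK293, stable human KISS1R. Dye loading 1 h at 37 C after 18 h culture. Read: kinetic fluorescence, 480/540 nm, 3 min at 1 s intervals.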
The nature of assay [5]: G protein-coupled receptor (GPCR) small molecule agonists, calcium flux assay: HEK293 wild type cell line counter screen (AID 1920065). The essentials:
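Tox21 10K compounds, 15 concentrations each in triplicate, pin-transferred in DMSO onto dye-loaded cells; kinetic read at 480/540 nm for 3 min, 1 s intervals.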

The nature of assay [6]: p53 small molecule agonists, cell-based qHTS assay with human liver microsomes (AID 1963577).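 Further: p53 response element beta-lactamase reporter cells with liver microsomes plus NADPH.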 The method, boiled down: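 With metabolic activation: human liver microsomes (0.5 mg/mL final) plus NADPH (0.5 mg/mL final) added alongside compounds to p53RE-bla cells; 16 h 37 C exposure; beta-lactamase read by LiveBLAzer fluorescence.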
The nature of assay [7]: p53 small molecule agonists, cell-based qHTS assay with rat liver microsomes (AID 1963578). The method, boiled down: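 Metabolic activation by rat liver microsomes and NADPH, each 0.5 mg/mL final, added right after compounds to p53RE-bla reporter cells (4,000/well, plated 5 h earlier). 16 h at 37 C, then LiveBLAzer substrate for 2 h at room temperature in the dark; fluorescence read-out.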

Assay [8] can be described thus: p53 small molecule agonists, cell-based qHTS assay with human liver microsomes: qHTS cell viability counter screen (AID 1963579). Further: nearly all actives have a fitted effect of over 45% in size. Further: potency means the concentration at half of the fitted maximal effect. The method, boiled down: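 Metabolic activation used human liver microsomes and NADPH, both 0.5 mg/mL final, over 16 hours at 37 C on p53RE-bla cells (4,000/well). Cytotoxicity measured by CellTiter-Glo luminescence, 30 min at room temperature.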

Assay [9] is described as follows: p53 small molecule agonists, cell-based qHTS assay (AID 1963582; active means well fitted activation curve with a large enough effect in the signal ratio in the repeat runs, not every such curve was filed as active; the % refers to the signal ratio; further: potency means the concentration at half of the fitted maximal effect). The method, boiled down:
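16 h compound exposure (37 C) of p53 response element–bla cells, preceded by 5 h recovery at 37 C/5% CO2; read-out via LiveBLAzer B/G FRET substrate, 2 h RT, fluorescence intensity.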

In assay [10] the target is 5-hydroxytryptamine receptor 2A (Homo sapiens) (UniProt P28223). Description: 5-hydroxytryptamine receptor 2A (HTR2A) small molecule antagonists, cell-based qHTS assay (AID 1963586). Further: nearly all actives have a fitted effect of over 45% in size. The essentials:
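CHO cells stably expressing human HTR2A were plated for 18 h at 37 C, then loaded with calcium dye for 1 h. Compounds were preincubated 5 min at room temperature before DOI (4 nM solution) was added. Kinetic fluorescence was read for 3 min.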

Assay [11] has the same target. Description: 5-hydroxytryptamine receptor 2A (HTR2A) small molecule agonists, cell-based qHTS assay (AID 1963587). Further: nearly all actives have a fitted effect of over 30% in size. The method, boiled down:
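HTR2A-CHO cells, plated 18 h at 37 C/5% CO2, dye-loaded 1 h at 37 C; compounds in DMSO added by pin tool (agonist mode). Intracellular calcium flux read as kinetic fluorescence on FDSS over 2 min at 1 s intervals.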

The target of assay [12] is Muscarinic acetylcholine receptor M1 (Homo sapiens) (UniProt P11229). Description: Cholinergic receptor muscarinic 1 (CHRM1) small molecule antagonists, cell-based qHTS assay (AID 1963588). Further: nearly all actives have a fitted effect of over 40% in size. The method, boiled down:
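Compounds were tested at 15 concentrations in three independent runs. Dye-loaded CHRM1-CHO cells were exposed 5 min at room temperature before stimulation by acetylcholine added at 50nM. Intracellular calcium was read kinetically on FDSS for 3 min.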

The target is the same in assay [13]. Description: Cholinergic receptor muscarinic 1 (CHRM1) small molecule agonists, cell-based qHTS assay (AID 1963589). Further: nearly all actives have a fitted effect of over 35% in size. The method, boiled down: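 Homogeneous fluorescence calcium flux, agonist mode. Human M1-expressing CHO cells; compound dosed at 15 concentrations, three independent runs; signal sampled every 1 sec.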
The nature of assay [14]: cAMP Responsive Elements (CRE) small molecule antagonists, cell-based qHTS assay (AID 1963591; active means well fitted inhibition curve with a large enough effect in the signal ratio in the repeat runs, not every such curve was filed as active; the % refers to the signal ratio). The essentials:
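First, CRE-bla HEK293T cells settled 18 h at 37 C. Next, compound and 0.25 uM final NKH477 were applied for 3 h. Last, LiveBLAzer B/G substrate was loaded for 2 h at room temperature.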

In assay [15] the target is Beta-2 adrenergic receptor (Homo sapiens) (UniProt P07550). The assay can be described thus: Adrenergic beta2 receptor (ADRB2) small molecule antagonists, cell-based qHTS assay (AID 1963592). Further: series mostly up to about 92 µM; nearly all actives have a fitted effect of over 50% in size. The essentials:
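Assay format: CHO-ADRB2 cells, 18-20hr seeding at 37C/5% CO2, then compound plus 1nM isoproterenol agonist mix for 0.5hr RT. Homogeneous time-resolved fluorescence cAMP detection after 1hr, expressed as 665/615 nm ratio.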

For assay [16], the target named is D(2) dopamine receptor (Homo sapiens) (UniProt P14416). The assay can be described thus: Dopamine D2 receptor (DRD2) small molecule agonists, cell-based qHTS assay (AID 1963594). Further: nearly all actives have a fitted effect of over 35% in size. The essentials: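 HEK293 cells stably expressing DRD2 were cultured 24 h at 37 C, then given Ro20-1724 (0.1 mM final) and compounds for 10 min at room temperature. NKH477 (200nM) was then added for 30 min. cAMP was read by HTRF.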

The target is the same in assay [17]. Description: Dopamine D2 receptor (DRD2) small molecule antagonists, cell-based qHTS assay (AID 1963595; active means well fitted inhibition curve with a large enough effect in the signal ratio in the repeat runs, with a control signal flat; the % refers to the signal ratio). The essentials:
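HEK293 cells stably expressing DRD2 were preincubated with 0.1 mM Ro20-1724, then with compound for 10 min at room temperature. Cells were stimulated with 200 nM NKH477 plus 12 nM quinpirole for 30 min, and cAMP was read by HTRF.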

Assay [18] can be described thus: p53 small molecule agonists, cell-based qHTS assay: qHTS cell viability counter screen (AID 1963581). Further: nearly all actives have a fitted effect of over 45% in size. Further: potency means the concentration at half of the fitted maximal effect. The essentials:
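ATP content measured by luminescence in HCT-116 p53RE-bla cells treated 16 h at 37 C, same wells as the reporter screen.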

Assay [19] in a line: cAMP Responsive Elements (CRE) small molecule agonists, cell-based qHTS assay (AID 1963590). The method, boiled down: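 HEK 293T cells stably bearing CRE-bla were plated at 2,000 cells per well and rested 18 h. Compounds, positive controls or DMSO were added for 3 h at 37 C. LiveBLAzer B/G substrate was then loaded for 2 h at room temperature.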
Assay [20] can be described thus: p53 small molecule agonists, cell-based qHTS assay with rat liver microsomes: qHTS cell viability counter screen (AID 1963580). Further: nearly all actives have a fitted effect of over 45% in size. The essentials: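 Counter screen for cytotoxicity under metabolic activation: rat liver microsomes and NADPH, 0.5 mg/mL final each, added with compounds to p53RE-bla HCT-116 cells; 16 h at 37 C, then ATP luminescence read.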

Where “and” joins values, the source holds several entries; their conditions need not be identical. Equal values may be shown once. Results filed as inconclusive are left out. Calls of active or inactive are those of the source. Unless noted, the call rests on the fitted dose curve.

5-hydroxytryptamine receptor 2A (Homo sapiens), sequence (P28223 whole entry, looked up): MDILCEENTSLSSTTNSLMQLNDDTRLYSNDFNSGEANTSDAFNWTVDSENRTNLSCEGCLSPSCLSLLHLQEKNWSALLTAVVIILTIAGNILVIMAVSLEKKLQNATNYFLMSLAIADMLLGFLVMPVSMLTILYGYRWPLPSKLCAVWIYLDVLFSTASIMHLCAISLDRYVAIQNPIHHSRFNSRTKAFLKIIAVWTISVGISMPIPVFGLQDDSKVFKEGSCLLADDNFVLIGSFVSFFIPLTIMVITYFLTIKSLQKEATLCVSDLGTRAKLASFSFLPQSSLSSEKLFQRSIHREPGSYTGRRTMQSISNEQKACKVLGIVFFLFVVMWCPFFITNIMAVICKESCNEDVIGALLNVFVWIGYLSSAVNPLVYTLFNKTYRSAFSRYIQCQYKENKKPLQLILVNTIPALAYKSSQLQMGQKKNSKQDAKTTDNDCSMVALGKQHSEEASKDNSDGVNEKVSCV
D(2) dopamine receptor (Homo sapiens), sequence (P14416 whole entry, looked up): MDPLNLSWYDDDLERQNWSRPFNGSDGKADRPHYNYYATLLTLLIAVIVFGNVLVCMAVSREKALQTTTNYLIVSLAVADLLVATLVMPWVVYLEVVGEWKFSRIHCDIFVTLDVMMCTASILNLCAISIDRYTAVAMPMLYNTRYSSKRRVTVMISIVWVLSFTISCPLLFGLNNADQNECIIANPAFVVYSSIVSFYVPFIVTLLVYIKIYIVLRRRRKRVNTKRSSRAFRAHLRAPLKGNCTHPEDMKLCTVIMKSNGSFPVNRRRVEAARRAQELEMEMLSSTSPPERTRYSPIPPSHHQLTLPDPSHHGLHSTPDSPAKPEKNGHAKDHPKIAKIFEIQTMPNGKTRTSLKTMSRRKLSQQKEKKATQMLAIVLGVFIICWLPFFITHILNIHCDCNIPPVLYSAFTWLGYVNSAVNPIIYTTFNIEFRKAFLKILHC
Gonadotropin-releasing hormone receptor (Homo sapiens), sequence (P30968 whole entry, looked up): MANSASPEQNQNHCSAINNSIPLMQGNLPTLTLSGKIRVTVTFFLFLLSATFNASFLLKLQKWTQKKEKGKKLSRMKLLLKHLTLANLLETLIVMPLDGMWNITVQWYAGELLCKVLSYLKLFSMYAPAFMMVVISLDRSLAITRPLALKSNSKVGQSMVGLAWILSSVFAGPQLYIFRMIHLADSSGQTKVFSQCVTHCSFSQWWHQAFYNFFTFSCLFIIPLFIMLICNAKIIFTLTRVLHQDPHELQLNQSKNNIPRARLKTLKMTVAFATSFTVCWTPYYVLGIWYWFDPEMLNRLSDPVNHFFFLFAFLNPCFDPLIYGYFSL
Beta-2 adrenergic receptor (Homo sapiens), sequence (P07550 whole entry, looked up): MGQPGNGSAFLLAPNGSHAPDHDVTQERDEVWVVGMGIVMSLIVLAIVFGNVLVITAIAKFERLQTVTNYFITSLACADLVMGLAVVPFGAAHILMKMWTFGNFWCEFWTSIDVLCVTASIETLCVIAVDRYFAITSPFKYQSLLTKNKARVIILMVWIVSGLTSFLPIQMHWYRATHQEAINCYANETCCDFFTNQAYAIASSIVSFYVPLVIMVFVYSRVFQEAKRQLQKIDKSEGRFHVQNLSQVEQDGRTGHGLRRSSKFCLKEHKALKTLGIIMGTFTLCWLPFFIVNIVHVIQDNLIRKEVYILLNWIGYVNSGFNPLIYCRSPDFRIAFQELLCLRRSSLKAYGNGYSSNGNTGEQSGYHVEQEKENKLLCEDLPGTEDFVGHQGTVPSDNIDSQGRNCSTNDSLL
KiSS-1 receptor (Homo sapiens), sequence (Q969F8 whole entry, looked up): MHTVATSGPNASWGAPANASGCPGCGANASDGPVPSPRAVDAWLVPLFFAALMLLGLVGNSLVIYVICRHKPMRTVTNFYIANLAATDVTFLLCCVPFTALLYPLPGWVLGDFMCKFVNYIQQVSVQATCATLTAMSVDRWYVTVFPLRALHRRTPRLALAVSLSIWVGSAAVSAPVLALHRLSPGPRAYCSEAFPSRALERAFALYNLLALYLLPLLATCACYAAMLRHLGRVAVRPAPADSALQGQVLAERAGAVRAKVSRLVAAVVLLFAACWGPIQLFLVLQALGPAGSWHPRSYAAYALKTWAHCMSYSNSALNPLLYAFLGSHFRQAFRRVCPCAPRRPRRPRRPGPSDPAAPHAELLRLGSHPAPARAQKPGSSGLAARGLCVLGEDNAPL
Muscarinic acetylcholine receptor M1 (Homo sapiens), sequence (P11229 whole entry, looked up): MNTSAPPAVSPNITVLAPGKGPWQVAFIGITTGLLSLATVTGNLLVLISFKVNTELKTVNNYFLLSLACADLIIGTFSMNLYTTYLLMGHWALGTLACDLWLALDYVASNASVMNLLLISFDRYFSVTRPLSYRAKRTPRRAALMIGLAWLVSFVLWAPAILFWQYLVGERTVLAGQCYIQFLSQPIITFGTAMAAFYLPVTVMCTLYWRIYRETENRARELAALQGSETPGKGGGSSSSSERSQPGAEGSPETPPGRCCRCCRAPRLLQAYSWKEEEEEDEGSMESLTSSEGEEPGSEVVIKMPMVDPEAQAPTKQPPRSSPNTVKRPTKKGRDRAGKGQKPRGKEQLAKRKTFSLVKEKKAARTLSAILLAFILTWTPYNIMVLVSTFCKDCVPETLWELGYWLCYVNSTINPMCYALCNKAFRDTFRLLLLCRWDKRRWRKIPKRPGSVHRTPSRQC

Turning to `CN(C)c1ccc(C(=O)c2ccc(N(C)C)cc2)cc1`, the Potency result in assay [1], in assay [3], in assay [4], in assay [5], in assay [6] and in [7] was “inactive” each time. Moreover, the Potency entry in assay [8], in [10], in [11], in assay [12], in assay [13] and in assay [14] was “inactive” in each case. For the same compound, the Potency entry in assay [15], in assay [16] and in assay [17] was “inactive” throughout. Also, the Potency in [2] is 67.9 µM (active) and 54.5 µM (active); in assay [9], 11.4 µM (active).
Regarding `Cl/C=C\C[N+]12CN3CN(CN(C3)C1)C2`, the Potency result in [1], in assay [3], in [4], in assay [5], in assay [6] and in assay [7] was “inactive” in each case. Also, the Potency entry in assay [8], in assay [18], in assay [10], in assay [12], in assay [13] and in [19] was “inactive” each time. The Potency entry in [14], in [15], in assay [16] and in assay [17] was “inactive” each time. Further, the Potency in assay [2] was 68.6 µM (active).
With `O=C(O)c1ccc(=O)[nH]c1`, the Potency result in [1], in assay [2], in assay [3], in assay [4], in assay [5] and in assay [6] was “inactive” in each case. The Potency result in [7], in assay [8], in assay [9], in assay [10], in assay [11] and in assay [12] was “inactive” throughout. The Potency result in assay [13], in [19], in assay [15], in assay [16] and in [17] was “inactive” throughout.
Turning to `NNC(N)=S`, the Potency is 16 µM (active) in assay [1] and 21.7 µM (active) in [2]. For the same compound, the Potency result in [3], in assay [4], in [5], in assay [6], in assay [7] and in assay [8] was “inactive” each time. Also, the Potency result in assay [18], in assay [9], in assay [10], in [11], in assay [12] and in [13] was “inactive” in each case. For the same compound, the Potency result in assay [19], in assay [14], in assay [15], in assay [16] and in assay [17] was “inactive” each time.
In the case of `CCN(CC)C(=O)C(C)Oc1cccc2ccccc12` (stereo not drawn), the Potency entry in [1], in assay [2], in [3], in assay [4], in assay [5] and in assay [6] was “inactive” throughout. Moreover, the Potency entry in [7], in [8], in assay [20], in assay [10], in assay [11] and in assay [12] was “inactive” each time. Besides, the Potency result in assay [13], in [19], in assay [15], in assay [16] and in assay [17] was “inactive” in each case.
Take `[O]=[Cr](=[O])([OH])[O][Cr](=[O])(=[O])[OH]`: the Potency was 30.9 µM (active) and 61 µM (active) in assay [1]; 40.7 µM (active) in [8]; 18.4 µM (active) in assay [18]. For the same compound, the Potency entry in [2], in [3], in assay [4], in assay [5], in assay [6] and in assay [7] was “inactive” in each case. Further, the Potency entry in [10], in [11], in assay [12], in [13], in assay [19] and in assay [15] was “inactive” in each case. Moreover, the Potency entry in assay [16] and in assay [17] was “inactive” throughout.
As to `CC1(C)C(C=C(Cl)Cl)C1C(=O)OC(C#N)c1cccc(Oc2ccccc2)c1` (stereo not drawn), the Potency result in assay [1], in assay [2], in assay [3], in [4], in assay [5] and in [6] was “inactive” in each case. Moreover, the Potency entry in assay [7], in assay [20], in assay [18], in [9], in assay [10] and in [11] was “inactive” throughout. For the same compound, the Potency entry in [12], in assay [13], in assay [19], in assay [14], in assay [15] and in [16] was “inactive” throughout. Moreover, the Potency result in [17] is “inactive”.
